In ChEMBL document CHEMBL1961873, “Compounds: GSK PKIS; Assays: Nanosyn kinase panel” (2012):

Key:
[1] = molecular target: Serine/threonine-protein kinase PAK 6 (Homo sapiens) (UniProt Q9NQU5); conditions: at 1 µM;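 further: values are mean percent inhibition of PAK6 kinase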
[2] = test system: Tyrosine-protein kinase ABL1 (Homo sapiens), P00519 [E255K]; conditions: at 0.1 µM
[3] = test system: Tyrosine-protein kinase ABL1 (Homo sapiens), P00519 [E255K]; conditions: at 1 µM
[4] = test system: Tyrosine-protein kinase ABL1 (Homo sapiens), P00519 [H396P]; conditions: at 0.1 µM
[5] = test system: Tyrosine-protein kinase ABL1 (Homo sapiens), P00519 [H396P]; conditions: at 1 µM
[6] = test system: Tyrosine-protein kinase ABL1 (Homo sapiens), P00519 [M351T]; conditions: at 0.1 µM
[7] = test system: Tyrosine-protein kinase ABL1 (Homo sapiens), P00519 [M351T]; conditions: at 1 µM
[8] = test system: Tyrosine-protein kinase ABL1 (Homo sapiens), P00519 [Q252H]; conditions: at 0.1 µM
[9] = test system: Tyrosine-protein kinase ABL1 (Homo sapiens), P00519 [Q252H]; conditions: at 1 µM
[10] = test system: Tyrosine-protein kinase ABL1 (Homo sapiens), P00519 [T315I]; conditions: at 0.1 µM

Serine/threonine-protein kinase PAK 6 (Homo sapiens), sequence (Q9NQU5 whole entry, looked up): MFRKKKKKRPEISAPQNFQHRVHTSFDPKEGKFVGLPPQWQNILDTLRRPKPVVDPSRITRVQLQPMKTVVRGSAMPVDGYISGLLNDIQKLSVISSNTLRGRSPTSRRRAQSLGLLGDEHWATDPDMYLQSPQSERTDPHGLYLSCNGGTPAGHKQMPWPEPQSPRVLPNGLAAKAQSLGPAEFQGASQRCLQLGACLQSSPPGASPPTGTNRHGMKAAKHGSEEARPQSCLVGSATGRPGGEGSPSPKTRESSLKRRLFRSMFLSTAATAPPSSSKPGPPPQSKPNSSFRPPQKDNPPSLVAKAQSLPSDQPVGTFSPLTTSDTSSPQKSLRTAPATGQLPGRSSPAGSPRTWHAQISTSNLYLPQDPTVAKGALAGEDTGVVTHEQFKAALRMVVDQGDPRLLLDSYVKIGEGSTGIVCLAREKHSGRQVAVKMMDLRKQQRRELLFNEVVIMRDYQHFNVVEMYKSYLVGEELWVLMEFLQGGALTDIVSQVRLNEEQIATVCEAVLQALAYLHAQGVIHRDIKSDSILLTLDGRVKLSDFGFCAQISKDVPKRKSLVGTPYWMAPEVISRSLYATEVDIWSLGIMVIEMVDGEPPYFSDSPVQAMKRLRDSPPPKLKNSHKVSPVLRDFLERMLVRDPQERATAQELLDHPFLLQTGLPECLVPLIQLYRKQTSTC

Row | SMILES | inhibition [1] [%] | inhibition [2] [%] | inhibition [3] [%] | inhibition [4] [%] | inhibition [5] [%] | inhibition [6] [%] | inhibition [7] [%] | inhibition [8] [%] | inhibition [9] [%] | inhibition [10] [%]
1 | NS(=O)(=O)c1ccc(-c2cc3ccncc3cc2OCc2ccccc2)cc1 | 4.76 | 2.82 | 3.92 | 4.66 | 6.67 | 3.16 | 4.42 | 4.84 | 4.61 | 1.65
2 | Nc1nccc(-c2c(-c3ccc(F)cc3)nn3cc(C(F)(F)F)ccc23)n1 | 5.02 | -2.06 | -1.18 | 0.65 | -0.33 | 1.15 | 1.14 | 1.06 | 0.27 | 0.42
3 | NS(=O)(=O)c1ccc(N/N=C2\C(=O)Nc3ccc(Cl)cc32)cc1 | 7.73 | -0.63 | 5.98 | 3.92 | 12.9 | 1.55 | 12.6 | 2.4 | 9.91 | 0.91
4 | NS(=O)(=O)c1cccc(Nc2cc(-c3ccc(F)cc3)n[nH]2)c1 | 13 | 1.07 | 8.03 | 5.72 | 15.4 | 2.42 | 19.8 | 4.73 | 18.2 | 1.49
5 | COc1ccc2ncnc(Nc3ccc(OCc4ccccc4)cc3)c2c1 |  | 1.91 | 2.75 | 1.73 | 4.61 | -1.29 | 2.67 | 0.25 | 4.68 | 0.02
6 | O=C1Nc2ccccc2/C1=C/Nc1ccc2[nH]c(=O)[nH]c2c1 | -6.29 | 7.84 | 15 | 7.55 | 23.4 | 4.2 | 24.6 | 8.42 | 26 | 4.38
7 | C[C@@H](Oc1cc(-n2cnc3ccc(OCC4CCN(C)CC4)cc32)sc1C(N)=O)c1ccccc1C(F)(F)F | -0.65 | -1.19 | 0.71 | -1.32 | 1.14 | 0.4 | 2.58 | -0.85 | 1.8 | 0.36
8 | Cc1ccc(Nc2ccnc(Nc3cccc(C(N)=O)c3)n2)cc1O | 4.03 | 71.2 | 93.4 | 76.5 | 94.4 | 74.4 | 95 | 67.6 | 91.5 | 7.09
9 | NC(=O)c1cccc(Nc2nccc(Nc3cccc(F)c3)n2)c1 | -5.46 | 7.73 | 47 | 9.26 | 56.1 | 9.02 | 57.7 | 9.5 | 53.9 | 1.3
10 | CN(C)C(=O)O[C@@H]1CN[C@@H](C#Cc2cc3ncnc(Nc4ccc(OCc5cccc(F)c5)c(Cl)c4)c3s2)C1 | -6.9 | -0.68 | 2.16 | -0.68 | -1.23 | -1.17 | 0.01 | 2.52 | 2.17 | -0.5
11 | COc1cc(/C=N/Nc2ncnc3c2cnn3C(C)C)ccc1O |  | 21.7 | 71 | 34.7 | 80.7 | 34.7 | 80.5 | 35.4 | 81.6 | 9.92
12 | Cc1ccc2c(-c3ccnc(Nc4ccc5c(c4)OCCO5)n3)c(-c3ccc(C(F)(F)F)cc3)nn2n1 | 10.7 | 2.27 | 3.32 | 2.14 | 3.45 | 0.52 | 3.13 | 1.51 | 4.16 | 0.69
13 | COc1cccc(-n2ncc3c(N/N=C/c4ccc(C)cc4)ncnc32)c1 | -8.44 | 18.9 | 65.3 | 28.1 | 73.5 | 25.4 | 73.7 | 37.6 | 81.4 | 5.28
14 | Cc1cc(O)cc(C)c1/C=C/c1cncc(C(=O)N(C)C)c1 | -3.14 | 2.42 | 5.44 | 4.36 | 8.17 | 3.42 | 7.17 | 4.29 | 8.87 | 2.58
15 | Cc1ccc2c(c1)/C(=N/Nc1ccc(S(N)(=O)=O)cc1)C(=O)N2 | -8.53 | 0.74 | 3.57 | -0.31 | 5.97 | 0.64 | 8.33 | 1.64 | 7.52 | 1.43
16 | O=S(=O)(CCOCc1ccc(-c2ccc3ncnc(Nc4ccc(OCc5cccc(F)c5)c(Cl)c4)c3c2)o1)c1ccccc1 | -7.47 | 0.44 | -0.12 | 0.4 | 2.46 | 1.57 | 0.99 | 3.02 | 3.04 | -0.12
17 | CCOc1nccc2c1nc(-c1nonc1N)n2CC | 12.4 | 1.66 | 3.45 | 1.16 | 6.55 | 1.78 | 5.68 | 2.67 | 6.45 | 1.75

Row | SMILES | inhibition [1] [%] | inhibition [2] [%] | inhibition [3] [%] | inhibition [4] [%] | inhibition [5] [%] | inhibition [6] [%] | inhibition [7] [%] | inhibition [8] [%] | inhibition [9] [%] | inhibition [10] [%]
18 | COc1cccc(-n2nc(C)c3c(N/N=C(\C)c4ccncc4)ncnc32)c1 | -5.25 | 1.05 | 1.53 | 0.51 | 4.07 | -0.39 | 4.06 | 0.65 | 3.19 | -2.26
19 | NS(=O)(=O)c1ccc(Nc2cc(-c3cccc(O)c3)n[nH]2)cc1 | -5.13 | 4.46 | 7.4 | 5.03 | 5.99 | 4.35 | 4.29 | 5.44 | 5.74 | 4.08
20 | Nc1nccc(-c2c(-c3ccc(F)cc3)ncn2CCCN2CCOCC2)n1 |  | 3.15 | 4.81 | 2.47 | 4.57 | 0.51 | 3.75 | 2.53 | 6.74 | 2.38
21 | COc1cc2ncnc(Nc3ccc4c(cnn4Cc4ccccc4)c3)c2cc1OC | -6 | 2.21 | 2.28 | 2.93 | 6.16 | 0.94 | 3.26 | 2.63 | 7.1 | 2.91
22 | Cc1cc(Cl)cc2c1NC(=O)C2=NNc1ccc(S(N)(=O)=O)cc1 | -1.69 | 1.25 | 5.11 | 2.97 | 8.01 | -0.27 | 6.65 | 4.15 | 7.11 | 1.38
23 | CC(C)c1ccc(Nc2nccc(-c3cnn4ncccc34)n2)cc1 | 2.84 | 1.9 | 4.45 | 3.09 | 8.88 | 1.81 | 10.2 | 2.85 | 11.6 | 2.34
24 | CCn1c(-c2nonc2N)nc2c(C#CC(C)(C)O)nc(OCCNC)cc21 | 1.16 | 2.13 | 2.96 | 3.72 | 4.85 | 1.62 | 3.61 | 3.81 | 4.6 | 1.77
25 | Cc1cc(-c2ccccn2)cc(C)c1/C=C/c1cncc(-c2nn[nH]n2)c1 | -5.17 | -0.88 | 3.22 | 3.18 | 8.77 | 0.81 | 5.63 | 3.34 | 9.01 | 0.21
26 | COc1cccc(-n2ncc3c(N/N=C/c4ccc(S(C)(=O)=O)cc4)ncnc32)c1 | 5.24 | 79 | 93.4 | 85.2 | 94.1 | 84.9 | 95.5 | 87.2 | 95 | 49.4
27 | Cc1nc(-c2ccccc2)n2nc(NCCCN3CCOCC3)ncc12 | -7.1 | 0.22 | 2.36 | 2.5 | 4.26 | -1.13 | 0.73 | 3.04 | 3.3 | 2.3
28 | C[C@@H](Oc1cc(-n2cnc3ccc(OC[C@@H](O)CO)cc32)sc1C(N)=O)c1ccccc1Cl | -6.36 | 0.24 | 5.92 | 0 | 9.51 | 1.32 | 8.84 | -1.76 | 8.32 | -0.17
29 | Cc1ccc(NC(=O)CC2CC2)cc1-c1ccc(C(=O)NCC2CC2)cc1 | 1.56 | 4.24 | 5.26 | 6.77 | 3.96 | 4.32 | 3.09 | 6.39 | 4.54 | 2.14
30 | CS(=O)(=O)CCNCc1nc(-c2ccc3ncnc(Nc4ccc(OCc5cccc(C(F)(F)F)c5)cc4)c3c2)cs1 | -5.71 | 0.56 | 1.8 | 2.03 | 2.31 | 1.36 | 1.22 | 1.8 | 1.75 | 0.33
31 | O=C1Nc2ccc(-c3cccnc3)cc2C1=Cc1cc(Br)c(O)c(Br)c1 | 7.69 | 3.78 | 8.72 | 3.44 | 7.14 | 4.37 | 6.55 | 2.79 | 7.71 | 2.69
32 | N#Cc1cccc(Nc2nccc(-c3cnn4ncccc34)n2)c1 | -4.67 | 7.52 | 33 | 13.6 | 51.8 | 16.2 | 60.8 | 15.2 | 57 | 8.12
33 | COC(=O)c1cncc(/C=C/c2c(C)cc(O)cc2C)c1 | 7.57 | 6.85 | 38 | 13.3 | 60 | 15.9 | 66.3 | 15.9 | 64.1 | 4.16
34 | Cc1ccc2c(-c3ccnc(Nc4cccc(C(F)(F)F)c4)n3)c(-c3ccccc3)nn2n1 | -8.69 | 3.52 | 19.7 | 11.3 | 44.8 | 24.1 | 68.2 | 24.2 | 69.1 | 6.16
